Screens from PubChem.
A selection: hits, their analogues and other compounds. The true share with any hit is near 19%.
Pf growth 96h = inhibits malaria parasite growth, 96 h | AID 504834 | P. falciparum luciferase reporter growth, 96 h | actives 6.9% (n = 320,000) | Potency, µM (highest dose often 28.7 µM), inactives show top-dose activity change, negative = inhibition, hits mostly inhibitors; also: potency is read from the fitted curve at half-maximal effect; % is scaled to controls: 0 for no effect and ±100 for the full control effect
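Infected RBCs, 2% Hct / 0.05% parasitemia final; luciferase-reporter P. falciparum; cpd 96 h, 37 C, 5% CO2; luciferase detection reagent; luminescence.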
Pf growth 48h = inhibits P. falciparum growth in the first generation, 48 h | P. falciparum luciferase growth in erythrocytes, 48 h | Potency, µM (titrated, usually from 28.7 µM), for inactives: top-dose activity change, negative = inhibition, usual class: inhibitors | actives 5.9% (n = 310,000) | AID 504832; also: potency is read from the fitted curve at half-maximal effect; % is scaled to controls: 0 for no effect and ±100 for the full control effect
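Here the parasites carry a stable luciferase gene and grow inside erythrocytes in Albumax-based RPMI medium with compound for one erythrocytic cycle. Activity is scored as loss of luminescent signal.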
MARV entry inh = blocks Marburg virus binding to or entry into cells. Marburg virus pseudotyped entry inhibition, cell reporter. Potency, µM (highest dose often 37.8 µM), without a hit: top-dose activity change, negative = inhibition, actives largely listed as inhibitors. actives 1.8% (n = 300,000); calls by dose curve; tested in HEK293 cells; also: potency is read from the fitted curve at half-maximal effect; % is scaled to controls: 0 for no effect and ±100 for the full control effect
Lassa entry inh = Lassa virus entry inhibition. Potency, µM (highest dose often 37.9 µM), for inactives: at the top dose activity change, negative = inhibition, hits mostly inhibitors. Lassa virus pseudotype entry inhibition, cell reporter. actives 1.2% (n = 300,000); calls by dose curve; tested in HEK293 cells; also: potency is read from the fitted curve at half-maximal effect; % is scaled to controls: 0 for no effect and ±100 for the full control effect; nearly all actives have a fitted effect of over 50% in size
Shiga inhibitor = Shiga toxin inhibition | Vero cells, Shiga toxin protein synthesis inhibition reporter | inhibition, % at 38.7 µM | actives 9.2% (n = 290,000) | AID 2315; in the data active = inhibition mostly above about 28%, no sharp cut-off; inactive = mostly below about 43%; also: 0% is about no effect
CHX counter = counter-screen hit for Shiga toxin inhibitors, cycloheximide | actives 12% (n = 300,000) | AID 2314 | max response, % | cell reporter, cycloheximide protein synthesis inhibition counterscreen; in the data active = max response mostly above about 13%, no sharp cut-off; inactive = mostly below about 14%; also: read at 38.3 µM for the half of the compounds with a filed dose; 0% is about no effect
Starred values were filed as active, the others as inactive; ? = inconclusive; · = no result given; ! = not confirmed by another sample; [ ] = dose if it differs, or a comment. Unless noted, calls follow the shape of the dose curve; as a rule, active = well fitted inhibition curve with a large enough effect; inconclusive = small, poorly fitted or top-dose-only effect, or another doubt; inactive = no such curve, though single readings can be large or run the other way.

SMILES	Pf growth 96h	Pf growth 48h	MARV entry inh	Lassa entry inh	Shiga inhibitor	CHX counter
CCOC(=O)CSc1nc2sc3c(c2c(=O)n1C1CCCCC1)CCN(C)C3	?	1.5µM*	3%	0%	22	-2
COc1cccc(-c2csc(NNC(=O)c3cccs3)n2)c1	?	-11%	-1%	·	36	15
CC1(C(=O)NNC(=S)NCc2ccco2)CC1(Cl)Cl (stereo not given)	-2%	7%	·	·	-15	-3
Cc1cc(C)cc(OCC(=O)NN2Cc3ccccc3C2=N)c1	6.6µM*	·	3%	2%	-11	4
Fc1ccc(CSc2nc3ncccc3[nH]2)cc1	·	?	?	?	71*	30*
COC(=O)c1c(C(=O)OC)c2cccc3cc(-c4ccccc4)c4ccc1c4n32	?	·	1%	1%	1	4
CCCCCC(C)N (stereo not given)	12µM*	?	·	·	·	·
COc1cc(CC(=O)OCc2cccc([N+](=O)[O-])c2)cc(OC)c1OC	4%	4%	3%[46.1 µM]	?	14	-2
CCOc1ccc(OCC)c(NC(=O)C2CCN(S(=O)(=O)c3cccc4nonc34)CC2)c1	13µM*	·	0%[46.1 µM]	5%	-15	-2
COc1ccc2c(c1)C(=O)CC(O)(C(F)F)O2 (stereo not given)	44%	22%	4%	?	13	-2
CCOC(=O)c1c(C)oc2c1c1c(c3ccccc32)OCN(CCCC(=O)O)C1	20%	87%	·	·	89*	62*
C=CCSc1nnc(-c2ccncc2)n1-c1ccc(OCC)cc1	1%	0%	6%	10%	-8	-3
O=C(NCc1ccco1)c1cnccn1	-19%	·	19%	13%	12	5
Cc1ccc(S(=O)(=O)N2CCCCC2)cc1NC(=O)C1CC(=O)N(Cc2ccco2)C1 (stereo not given)	?	?	?	2%	·	·
CCOc1ccc2c(c1)c(=O)c(S(=O)(=O)c1ccc(CC)cc1)cn2CC	·	·	?	-9%[46.1 µM]	·	·
CCN(Cc1nc2ccccc2c(=O)[nH]1)C(=O)C1CC(=O)N(c2cccc3ccccc23)C1 (stereo not given)	?	10µM*	·	·	·	·
Cc1nnc(N2C(=O)c3ccc(Br)cc3C2=O)s1	?	12%	?	-4%	2	-3
C/C(=N\NC(=S)Nc1cccc(C)c1)c1cccc(N)c1	24%	?	0%	-11%	34	17
Cc1cc(C)cc(OCC(=O)Nc2ccccc2N2CCCCC2)c1	·	3%	?	?	-16	-3
CCC1=Nc2cc(C(=O)NCCCN3CCOCC3)ccc2Sc2ccccc21	?	?	-16%[46.1 µM]	-29%[46.1 µM]	-7	8
O=c1c(S(=O)(=O)c2ccc(Cl)cc2)cn(Cc2ccccc2)c2ccc(F)cc12	12µM*	?	2%	0%	-10	-4
CCCCOC(=O)Nc1ccc(S(=O)(=O)Nn2cnnc2)cc1	51%	10%	16%	-12%[14.3 µM]	19	-2
CCCN1C(=O)c2ccc(C(=O)Nc3cc(C)ccc3O)cc2C1=O	-21%	-9%	-5%	?	139*	56*
C/C(N)=C(/C#N)C(=O)CSc1nnc(NC(C)C)s1	?	120%	?	?	58*	30*
O=C(NCCc1c[nH]c2ccccc12)c1cc(Cl)c2c(c1)OCO2	41%	21%	?	?	96*	48*
SMILES	Pf growth 96h	Pf growth 48h	MARV entry inh	Lassa entry inh	Shiga inhibitor	CHX counter
COc1ccc(OC)c2sc(N(Cc3cccnc3)C(C)=O)nc12	·	·	·	28%[46.1 µM]	·	·
COc1ccc(S(=O)(=O)N(CC(=O)NCCSc2ccccn2)c2ccccc2)cc1	?	-3%	-3%[46.1 µM]	?	-4	-7
CCN(CC)CCN1C(=O)C(=O)/C(=C(/O)c2ccc(OC(C)C)cc2)C1c1cccs1 (stereo not given)	71%	88%	6%[46.1 µM]	6%	85*	45*
Nn1c(Cc2cccc3ccccc23)nnc1SCc1c(Cl)cccc1Cl	?	-20%	?	?	9	11
CCOc1ccc(/C=N/Nc2ccc(Cl)nn2)c(O)c1	?	1.3µM*	2%[46.1 µM]	12%	58*	7
c1ccc(CN2CCCC3(CCCN(Cc4nc(COc5ccccc5)no4)C3)C2)cc1 (stereo not given)	40%	12µM*	·	·	15	9
O=C(CSc1nnc(-c2ccc(Cl)cc2)o1)N1CCOCC1	2%	89%	11%[46.1 µM]	15%	81*	53*
CCOc1ncccc1C(=O)OCC(=O)c1cc(OC)ccc1OC	5%	-9%	0%[46.1 µM]	0%[46.1 µM]	-21	-1
Cc1cc(C)c(C(=O)NC2CCCc3c2cnn3-c2ccc(C)c(C)c2)c(=O)[nH]1 (stereo not given)	23%	1%	?	15%	25	27*
O=C(NCc1ccco1)/C(=C/c1ccc(C(F)(F)F)cc1)c1nc2ccccc2[nH]1	?	-6%	-29%	?	12*	59*
CC(CCc1ccco1)NC(=O)c1cccc2c1C(=O)N(C1CCCCC1)C2 (stereo not given)	?	?	·	·	-8	5
COc1cccc(NC(=O)C2CCN(C(=O)[C@@H]3Cc4ccccc4CN3)CC2)c1	?	?	·	·	12	38*
CC(C)c1ccc(NC(=S)NNC(=O)c2cccs2)cc1	-11%[1.15 µM]	20%	11%[46.1 µM]	14%	72*	42*
CS(=O)(=O)N1CCN(Cc2ccc(C(F)(F)F)cc2)CC1	9.3µM*	·	26%	?	-5	3
Cc1ccc(C)[n+](CC(=O)c2ccc(-c3ccccc3)cc2)c1	-6%	9.3µM*	?	-26%	-6	-2
CN1C(=O)/C(=N\OC(=O)c2cccc3ccccc23)c2ccccc21	83%	31%	5%	?	21	8
CNC(=O)[C@H](C)[C@@H]1C[C@@]1(C)[C@@H](NC(=O)OCc1ccccc1)c1ccccc1	?	13µM*	-18%	?	-2	-1
O=C(O)CCC/C=C\C[C@@H]1[C@@H](/C=C/[C@@H](O)COc2cccc(C(F)(F)F)c2)[C@H](O)C[C@@H]1O	0.95µM*	-9%	·	·	·	·
Cn1ccc(C(=O)Nc2sc3c(c2C(N)=O)CCCCC3)n1	226%	207%	?	?	99*	57*
COc1cc(/C=C2/C(=O)NN(c3cccc(C)c3)C2=O)cc([N+](=O)[O-])c1O	-17%	1%	·	·	9	-7
CCOC(=O)c1c(-n2c(C)cc(/C=C3\C(=O)NC(=O)N(C)C3=O)c2C)sc2c1CCCC2	3.7µM*	?	?	?	-23	-2
COc1ccc(N2Cc3cccc(C(=O)NC(C)CCc4ccco4)c3C2=O)cc1 (stereo not given)	12µM*	·	6%	·	15	0
